# Results reported in PubChem BioAssay (NCI).
# About 83,000 compounds went through this panel and 20% of them were active in at least one assay; those are over-represented in the sample as a whole.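 How to read the values: 0–100, growth inhibition (40 = 60% inhibited); 0, no net growth; -100 to 0, cell death (-40 = 40% of starting cells died; -100 = all dead).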 Values without a mark were called inactive. Activity calls are given as the source filed them. The calls were made as follows: active = growth percent below 10; inactive = the rest.
# Key:
# Test in all cases: NCI-60 one-dose screen, 48 h (100 = growth as untreated, 0 = no growth, -100 = all killed)
# Details in all cases: 10 µM unless noted
# HCT-15 colon = tested on: HCT-15 colon
# HT29 colon = tested on: HT29 colon
# SNB-75 CNS = tested on: SNB-75 CNS
# SNB-19 CNS = tested on: SNB-19 CNS
# U251 CNS = tested on: U251 CNS
# PC-3 prostate = tested on: PC-3 prostate
# SK-MEL-5 melanoma = tested on: SK-MEL-5 melanoma
# UACC-62 melanoma = tested on: UACC-62 melanoma
# LOX IMVI melanoma = tested on: LOX IMVI melanoma
# SK-MEL-28 melanoma = tested on: SK-MEL-28 melanoma
SMILES,growth (HCT-15 colon),growth (HT29 colon),growth (SNB-75 CNS),growth (SNB-19 CNS),growth (U251 CNS),growth (PC-3 prostate),growth (SK-MEL-5 melanoma),growth (UACC-62 melanoma),growth (LOX IMVI melanoma),growth (SK-MEL-28 melanoma)
COc1ccc(Oc2ccc(/C=C/C(=O)c3cc4ccccc4oc3=O)cc2)cc1,80.5%,108%,50.2%,91.7%,87%,75.3%,92.7%,76.7%,70.7%,98.6%
CCCn1c(=S)sc2c(NNC(C)=O)nc(C)nc21,90.2%,103%,89.9%,92.4%,91.1%,90.3%,96.4%,93%,87%,141%
COCCn1cc(-c2csc(-c3c[nH]c4ccccc34)n2)c2cccnc21,25.8%,11.6%,20.5%,65.5%,35.5%,29.6%,8.9% (active),54.8%,34.1%,64.4%
O=C(/C=C/c1cn(-c2ccccc2)nc1-c1ccccc1)CCC(=O)NO,110%,104%,95.6%,112%,106%,108%,105%,103%,99.4%,130%
COc1cc(-c2nccc3[nH]c(-c4cccc5[nH]ccc45)nc23)cc(OC)c1OC,17.6%,-3.78% (active),73.6%,49.1%,13.6%,11.8%,-45.8% (active),51.4%,20.6%,76.9%
COc1cccc(-c2cn3nc(-c4cn(C)c5ccccc45)sc3n2)c1,73.7%,91.1%,83.1%,91.7%,97.7%,94.7%,84.2%,77.9%,97.6%,95.1%
CCOC(=O)CNC1=C(Cl)C(=O)N(Cc2ccc(Cl)cc2)C1=O,110%,105%,97.9%,98.6%,100%,97.7%,102%,104%,95.9%,106%
c1cc(OCCN2CCCCC2)ccc1CNc1ccc2nc(CCC3CCCCC3)[nH]c2c1,-13.9% (active),8.7% (active),68.1%,62%,-11.8% (active),44.9%,-99.4% (active),53.5%,-82% (active),-86.6% (active)
C=CC(=O)Nc1cccc(Oc2nccc(Nc3nnc(-c4ccc(Br)cc4)s3)n2)c1,88.6%,116%,87.5%,97%,97.5%,89.5%,94.7%,87.6%,91.9%,108%
CCCN(CCSSCCNc1nc(N(C)O)nc(N(C)O)n1)c1nc(N(C)O)nc(N(C)O)n1,69.3%,78.4%,73.8%,44.7%,32.8%,67.9%,80.9%,81.3%,70.7%,67.1%
CC(C)(C)CC(C)(C)Nc1c(-c2c(O)c3ccccc3oc2=O)nc2sc3ccccc3n12,20%,34.8%,49.7%,26.1%,25.5%,34.9%,42%,30.4%,36.4%,58.2%
C#COc1cccc(Nc2ncnc3cc(NC(=O)[C@H](C)Cl)ccc23)c1,9.91% [6.25 µM] (active),1.38% [6.25 µM] (active),3.55% [6.25 µM] (active),19.3% [6.25 µM],3.14% [6.25 µM] (active),95.3% [6.25 µM],9.1% [6.25 µM] (active),22.1% [6.25 µM],5.47% [6.25 µM] (active),29.4% [6.25 µM]
COc1ccc2c(c1)C(C)Cc1c(ncnc1-n1cnc3cc(C)ccc31)N2C (stereo not given),13.2%,5.82% (active),63.3%,33.5%,18.5%,24.7%,-14.1% (active),36.1%,21.9%,64.3%
CNCC[C@H](Oc1cccc2ccccc12)c1cccs1,101%,71.8%,61.5%,97.8%,85.3%,68.9%,93%,91.3%,74.1%,91.5%
